Reference: PubChem BioAssay
Active and inactive are the calls of the source.

Key:
[1] = biological target: Albumin (Bos taurus) (UniProt P02769); test: compounds binding labelled BSA control protein – biochemical, small-molecule microarray, Alexa647 label, 635/667 nm fluorescence, artefact control for SMM control protein annotation, profiling panel (AID 1118); details: BSA-A647 binding, fluorescence 635 nm, higher = more signal;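 note: score merges 667 nm emission intensity and signal-to-noise per printed compound spot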
Sequence of Albumin (Bos taurus) (P02769 whole entry, looked up): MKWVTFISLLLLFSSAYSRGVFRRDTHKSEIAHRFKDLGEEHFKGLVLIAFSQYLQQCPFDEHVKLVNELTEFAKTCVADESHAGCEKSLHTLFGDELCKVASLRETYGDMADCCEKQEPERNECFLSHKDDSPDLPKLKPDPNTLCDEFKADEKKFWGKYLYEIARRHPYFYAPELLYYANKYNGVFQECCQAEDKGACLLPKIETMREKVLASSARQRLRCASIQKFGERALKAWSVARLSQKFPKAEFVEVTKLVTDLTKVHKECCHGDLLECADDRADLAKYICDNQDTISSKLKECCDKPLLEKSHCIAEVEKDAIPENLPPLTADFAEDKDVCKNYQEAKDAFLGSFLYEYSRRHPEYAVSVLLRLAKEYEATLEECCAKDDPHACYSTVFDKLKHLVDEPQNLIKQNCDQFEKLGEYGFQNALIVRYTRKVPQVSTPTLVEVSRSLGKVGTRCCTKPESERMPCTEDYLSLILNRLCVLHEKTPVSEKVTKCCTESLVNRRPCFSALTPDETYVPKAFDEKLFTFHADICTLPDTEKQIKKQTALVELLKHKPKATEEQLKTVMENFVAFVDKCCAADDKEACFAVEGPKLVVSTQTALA

[2] = probe aXIP binding to arrayed compounds – biochemical, NeuroSMM set, 635/667 nm fluorescence, primary screen (AID 1119); details: small-molecule microarray, higher = more signal, called active from +8 up or from −8 down;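 note: probe is the protein aXip251-270 applied at 1 µg/mL to compound-printed slides; binding of probe to printed compounds measured as 667 nm fluorescence plus signal to noise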
[3] = probe aNOTCH3 binding on compound microarray – biochemical, small-molecule microarray, 635/667 nm fluorescence, primary screen (AID 1120); details: higher = more signal;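 note: probe is a biotin-tagged antibody raised against NOTCH3 rather than NOTCH3 protein; score merges spot fluorescence near 667 nm with spot signal to noise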
[4] = probe aNOTCH2 binding on compound microarray – biochemical, small-molecule microarray, 635/667 nm fluorescence, primary screen (AID 1121); details: higher = more signal;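 note: score merges feature fluorescence read at 667 nm with its signal to noise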
[5] = biological target: Carbonic anhydrase 2 (Homo sapiens) (UniProt P00918); test: compounds binding carbonic anhydrase 2 – biochemical, small-molecule microarray, Alexa647-labelled CAII, profiling panel (AID 1122); details: CAII-A647 binding fluorescence, higher = more signal
[6] = COS7 lysate on small-molecule microarray, probe aHis, 635 nm (AID 1123); details: COS7 cell lysate, fluorescence, higher = more signal;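 note: z-score combines 667nm fluorescence intensity with signal-to-noise per printed compound spot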
[7] = probe aLAP1 signal on lysate-treated microarray – cell lysate, small-molecule microarray, COS7 lysate, primary screen (AID 1124); details: probe aLAP1, fluorescence, higher = more signal;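 note: lysate comes from COS7 cells expressing LAP1 and is applied at 0.3 µg/mL; score merges spot fluorescence near 667 nm with signal-to-noise over triplicate slides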
[8] = system: Sam68 (KHDRBS1); test: compounds binding KHDRBS1 protein – biochemical, small-molecule microarray, 635 nm fluorescence, primary screen (AID 1125); details: higher = more signal;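 note: score merges 667 nm channel intensity with signal to noise over triplicate slides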
[9] = system: Chordin-like protein 2 (CHRDL2); test: compounds binding chordin-like 2 – biochemical, small-molecule microarray, 635 nm fluorescence, primary screen (AID 1126); details: fluorescence 635 nm, higher = more signal;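 note: printed compound slides probed with Chrdl2 protein at 4 µg/mL for 1 h at 4 C; score merges 667 nm emission intensity with signal to noise over three replicate slides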
[10] = biological target: Concanavalin-A (Canavalia ensiformis) (UniProt P02866); test: compounds binding concanavalin A lectin – biochemical, small-molecule microarray, Alexa647 label, 635 nm, artefact control for SMM control protein annotation, primary screen (AID 1127); details: ConA-A647 binding fluorescence, higher = more signal;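 note: z combines 667 nm emission intensity with signal-to-noise across three replicate slides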
Sequence of Concanavalin-A (Canavalia ensiformis) (P02866 whole entry, looked up): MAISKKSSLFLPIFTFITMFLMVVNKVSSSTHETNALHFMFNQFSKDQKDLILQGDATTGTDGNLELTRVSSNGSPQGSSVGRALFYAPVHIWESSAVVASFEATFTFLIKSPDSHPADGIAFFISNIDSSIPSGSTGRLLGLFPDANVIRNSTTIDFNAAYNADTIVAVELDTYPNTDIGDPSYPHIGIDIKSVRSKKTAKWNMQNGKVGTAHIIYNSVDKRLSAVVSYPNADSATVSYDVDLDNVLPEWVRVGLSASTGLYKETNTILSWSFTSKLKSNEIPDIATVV

Compound	composite z-score [1]	composite Z-score [2]	composite z-score [3]	composite z-score [4]	composite z-score [5]	composite z-score [6]	composite z-score [7]	composite z-score [8]	composite z-score [9]	composite z-score [10]
COCCOC(=O)N1C(=O)[C@@]2(c3cc(C#CC4=CCCCC4)ccc31)[C@H](C(=O)N1CCc3cc(OC)c(OC)cc3C1)[C@H]1C(=O)O[C@H](c3ccccc3)[C@H](c3ccccc3)N1[C@@H]2c1ccc(O)cc1	0.482	0.334 (inactive)	0.285	0.307	0.267	1.32	0.858	1.1	0.463	1.19
CN(C)C(=O)[C@]1(Cc2ccccc2)N=C(c2ccc(OCCCO)cc2)O[C@@H]1c1ccccc1	0.62	0.572 (inactive)	-0.046	-0.0531	0.687	2.68	0.429	0.978	-1.01	0.915
CCOC(=O)C1=CC[C@@H](c2ccc(F)cc2)N(S(=O)(=O)c2ccc(C)cc2)[C@H]1c1ccc([N+](=O)[O-])cc1	0.854	0.348 (inactive)	0.137	-0.14	0.223	2	-0.0775	1.2	-0.493	1.09
O=C1C2C=CC(C(O)c3ccc([N+](=O)[O-])cc3)N(Nc3ccccc3)C2C(=O)N1c1ccccc1 (stereo not given)	0.822	-0.0589 (inactive)	0.261	-0.0591	0.77	1.42	-0.163	0.594	-0.225	0.49
C=CCN1C(=O)[C@]2(O[C@H](CCO)[C@@H]([Si](C)(C)c3ccc(OC)cc3)[C@@H]2C)c2ccccc21	0.482	-0.291 (inactive)	-0.157	-0.129	0.277	0.621	-0.116	-0.241	-0.884	0.201
CN(C)C(=O)[C@@]1(CCS(=O)(=O)c2ccccc2)N=C(c2ccc(OCCCO)cc2)O[C@H]1c1ccccc1N=[N+]=[N-]	0.856	-0.288 (inactive)	0.488	-0.112	0.669	2.13	0.521	1.29	-0.0717	0.972
[N-]=[N+]=NCc1ccccc1C[C@]1(C(=O)NCc2ccccc2)N=C(c2ccc(OCCCO)cc2)O[C@H]1c1ccccc1CN=[N+]=[N-]	0.735	0.597 (inactive)	0.192	0.0522	0.727	2.67	0.478	0.839	-0.324	0.958
CO[C@H]1O[C@H](CO)[C@@H](OC(=O)Nc2ccc(C(F)(F)F)cc2)[C@H](OC(=O)Nc2ccccc2-c2ccccc2)[C@@H]1OC(=O)Nc1ccccc1-c1ccccc1	0.816	0.0336 (inactive)	0.387	-0.0496	0.647	2.21	0.818	1.29	0.102	1.15
COCC(=C=CC[C@@H](O)c1cccc(OCCO)c1)C[C@@H](O)COCc1ccccc1	0.809	-1.85 (inactive)	0.381	0.121	0.552	3.68	0.684	0.92	-0.69	0.132
O=C1O[C@@H](c2ccccc2)[C@@H](c2ccccc2)N2[C@@H](c3ccc(O)cc3)[C@]3(C(=O)Nc4ccc(C#CC5=CCCCC5)cc43)[C@@H](C(=O)N3CCCCCCC3)[C@H]12	0.508	2.78 (inactive)	1.24	0.276	0.589	2.97	1.85	1.29	0.543	0.702
NCCCC[C@@H]1NC(=O)[C@H]2C[C@@H](C(=O)O)[C@@H](c3cccc(OCCO)c3)N2C1=O	0.294	1.71 (inactive)	0.526	-0.0106	0.396	2.88	0.521	1.29	1.39	1.1
CC(C)CNC(=O)[C@@H]1c2ccccc2C(=O)N(C2Cc3ccccc3C2)[C@H]1c1ccc(CO)cc1	-0.191	-0.577 (inactive)	-0.219	-0.0984	0.687	0.284	1.45	0.547	-0.0902	0.378
COC(=O)[C@@]1(Cc2ccc(F)cc2)[C@H]2c3cc(C(=O)N(C)C)n(CCn4cc([N+](=O)[O-])nc4C)c3C[C@H]2CN1C(=O)c1ccccc1	0.781	-0.133 (inactive)	0.0203	0.107	0.477	2.02	0.317	0.155	-0.187	0.294
COC(=O)[C@@]1(Cc2ccc(OC)cc2)[C@H]2c3cc(C(=O)N(C)C)n(Cc4ccsc4Br)c3C[C@H]2CN1C(=O)c1ccccc1	0.968	-0.362 (inactive)	0.69	0.371	0.898	1.65	0.107	0.399	-0.0018	0.852
CC(C)(C)OC(=O)CC[C@]1(C(=O)N2CCOCC2)N=C(c2ccc(OCCCO)cc2)O[C@H]1c1ccccc1CN=[N+]=[N-]	0.508	0.341 (inactive)	0.116	-0.0219	0.745	3.11	0.519	1.31	-0.227	0.977
C=CCN1C(=O)[C@]2(O[C@H](CCn3cc([C@H](O)c4ccccc4)nn3)[C@@H]([Si](C)(C)c3ccc(OC)cc3)[C@@H]2C)c2cc(N3C(=O)c4cccc5cccc3c45)ccc21	0.626	0.783 (inactive)	-0.141	-0.126	0.522	0.515	0.389	0.598	-0.693	0.471
COCCOC(=O)N1C(=O)[C@@]2(c3cc(C#CCCO)ccc31)[C@H](c1ccc(O)cc1)N1[C@H](c3ccccc3)[C@H](c3ccccc3)OC(=O)[C@H]1[C@@H]2C(=O)N1CCc2cc(OC)c(OC)cc2C1	-0.997	0.454 (inactive)	0.341	0.305	0.345	1.48	1.07	1.32	0.789	1.06
CCOC(=O)C[C@H]1[C@H](OC(=O)Cc2ccc3c(c2)OCO3)[C@@H](NC(=O)c2ccccc2)c2cc(OCCCO)ccc2N1C(=O)Cc1ccc(OC)cc1	0.521	-0.751 (inactive)	-0.116	-0.0974	0.544	1.04	-0.0337	0.683	-0.302	0.808
CCCC[C@H]1OB(O)C[C@H]2C1=C(C)C[C@H]1C(=O)C=CC(=O)[C@H]12	-0.324	-0.0764 (inactive)	0.0159	-0.106	0.011	0.423	0.121	1.04	0.821	0.544
CN1C(=O)[C@]2(CCS(=O)(=O)c3ccccc3)N=C(c3ccc(OCCCO)cc3)O[C@@H]2c2ccccc21	0.568	0.222 (inactive)	0.0026	-0.121	0.531	2.81	0.354	1.2	0.502	0.838
CC(=O)c1ccc(C(O)C2C=CC3C(=O)N(C)C(=O)C3N2NC(=O)OC(C)(C)C)cc1 (stereo not given)	1	-0.331 (inactive)	0.103	0.119	0.885	2.61	0.366	1.29	-0.971	1.17
C=CCOC(=O)[C@H]1[C@@H]2C(=O)O[C@@H](c3ccccc3)[C@@H](c3ccccc3)N2[C@@H](c2ccc(OCCOC(=O)[C@H]3C[C@H]4C(=O)NCC(=O)N4[C@H]3c3ccc(O)cc3)cc2)[C@]12C(=O)Nc1ccc(I)cc12	0.163	-0.0149 (inactive)	-0.0647	-0.104	0.0742	0.737	0.0174	0.503	0.677	1.13
COc1ccccc1CN1C(=O)c2ccccc2[C@](Cc2ccccc2I)(C(=O)NCCCN(C)C)[C@@H]1c1ccc(CO)cc1	0.0893	-0.105 (inactive)	-0.243	-0.181	0.475	1.86	2.08	1.3	0.176	1.11
C[C@H]1NC(=O)C([C@@H](C)OCc2ccccc2)NC(=O)[C@@]23C(=O)N[C@@H](Cc4ccccc4)C2[C@H](C)[C@@]2(C)O[C@H]2C3/C=C/C/C=C\CNC1=O (stereo not given in full)	-0.224	-0.211 (inactive)	-0.136	-0.177	0.661	0.234	-0.0311	-0.204	0.601	-0.401
NC(=O)N1C(=O)C2C(C1=O)C1C=C(CCCO)C2C(c2ccc(CN3CCCC3)cc2)N1Cc1cccc(OC(F)(F)F)c1 (stereo not given)	0.0639	0.463 (inactive)	0.0142	-0.0148	0.203	0.904	0.0715	0.64	0.681	-0.171
C=CC[C@]1(C(=O)NCc2ccccc2)COC(c2ccc(OCCCO)cc2)=N1	0.981	3.11 (inactive)	0.0789	0.114	0.84	2.75	1.46	-0.297	-0.623	-0.507
O=C1C2C=CC(C(O)c3cccc(O)c3)N(Nc3ccccc3F)C2C(=O)N1c1ccccc1 (stereo not given)	0.92	-0.539 (inactive)	0.025	-0.141	0.756	-0.0811	-0.841	0.664	-0.406	0.0597
CC(C)CNC(=O)[C@@H]1c2ccccc2C(=O)N(Cc2ccccc2)[C@H]1c1ccc(CO)cc1	-0.159	-0.318 (inactive)	-0.394	-0.122	0.83	1.63	1.35	0.293	-1.1	-0.102
